{"source": "PubChem BioAssay (NCATS)", "note": "Records with an inconclusive call do not appear. Unmarked numbers belong to inactive results. The source made the active and inactive calls. The call rests on the fitted dose curve; in most records, active means well fitted activation curve with a large enough effect; inconclusive means small, poorly fitted or top-dose-only effect; inactive means no such curve, though single readings can be large or run the other way. On the % scale 0 is the no-effect control and ±100 the full control effect; potency means the concentration at half of the fitted maximal effect.", "data": [{"target": "Rap guanine nucleotide exchange factor 4 (Homo sapiens) (UniProt Q8WZA2)", "sequence (Q8WZA2 whole entry, looked up)": "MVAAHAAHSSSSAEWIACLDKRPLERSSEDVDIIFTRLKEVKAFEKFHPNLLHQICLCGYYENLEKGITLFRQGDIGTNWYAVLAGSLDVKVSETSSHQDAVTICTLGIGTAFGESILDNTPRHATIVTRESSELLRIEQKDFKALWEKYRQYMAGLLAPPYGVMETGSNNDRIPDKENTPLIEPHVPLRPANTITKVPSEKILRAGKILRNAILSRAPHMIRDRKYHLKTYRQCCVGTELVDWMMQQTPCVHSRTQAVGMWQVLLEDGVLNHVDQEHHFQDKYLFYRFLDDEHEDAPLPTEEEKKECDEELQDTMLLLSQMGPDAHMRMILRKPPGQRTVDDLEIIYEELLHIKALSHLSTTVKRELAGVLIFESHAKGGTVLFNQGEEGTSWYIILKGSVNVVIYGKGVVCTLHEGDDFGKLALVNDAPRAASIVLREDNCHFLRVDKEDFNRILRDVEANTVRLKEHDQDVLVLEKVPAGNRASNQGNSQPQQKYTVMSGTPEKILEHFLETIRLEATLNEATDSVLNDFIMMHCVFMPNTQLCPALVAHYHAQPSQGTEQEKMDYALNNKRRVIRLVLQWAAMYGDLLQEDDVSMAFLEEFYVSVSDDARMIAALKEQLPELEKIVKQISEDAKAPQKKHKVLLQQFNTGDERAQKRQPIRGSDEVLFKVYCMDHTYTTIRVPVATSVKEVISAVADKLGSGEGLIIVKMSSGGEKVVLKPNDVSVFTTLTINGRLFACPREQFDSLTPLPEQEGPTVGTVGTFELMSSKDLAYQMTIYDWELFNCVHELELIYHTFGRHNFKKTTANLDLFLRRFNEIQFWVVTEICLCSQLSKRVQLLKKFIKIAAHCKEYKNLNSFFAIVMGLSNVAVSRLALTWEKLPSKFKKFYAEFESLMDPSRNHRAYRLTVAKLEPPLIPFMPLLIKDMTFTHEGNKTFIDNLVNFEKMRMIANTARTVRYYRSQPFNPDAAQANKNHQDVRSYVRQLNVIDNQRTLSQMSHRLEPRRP", "test": "Confirmatory qHTS for agonist of cAMP-regulated guanine nucleotide exchange factor 4 (EPAC2) (AID 1645884);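 further: nucleotide exchange releases bodipy-GDP from Rap1 and this lowers its fluorescence; nearly all actives have a fitted effect of over 65% in size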", "settings": "EPAC2 GEF activity, Rap1B-BODIPY-GDP fluorescence; series mostly up to 154 µM; activation: at the top concentration", "values": [{"smiles": "CCOc1ccc(CCNC(=O)c2cccc(S(=O)(=O)N3CCCCC3)c2)cc1OCC", "activation": "-0.17%"}, {"smiles": "C=CCCCN(Cc1ccccc1)S(=O)(=O)c1ccccc1Br", "activation": "1.87% [at 17.1 µM, percent relative to cAMP agonist control]"}, {"smiles": "CCCCCN(C(=O)CCC(=O)OCc1ccc(C(C)C)cc1)c1c(N)n(CCCC)c(=O)[nH]c1=O", "activation": "-23.6%"}, {"smiles": "COc1ccc(Br)cc1CNC(=O)c1ccc2nc(C(C)C)oc2c1", "activation": "-68.5% [at 83.8 µM, percent relative to cAMP agonist control]"}, {"smiles": "Cc1ccc2c(c1)C=CC(C#N)N2C(=O)c1ccccc1", "note": "(centres undefined)", "activation": "7.94%"}, {"smiles": "CC(/C=C1\\SC(=S)N(NS(=O)(=O)c2ccccc2)C1=O)=C\\c1ccccc1", "activation": "7.93% [at 17.1 µM, percent relative to cAMP agonist control]"}, {"smiles": "CC(C)OC(=O)c1c(-c2ccccc2)c(-c2ccccc2)nn(C)c1=O", "activation": "-8.42% [at 83.8 µM, percent relative to cAMP agonist control]"}, {"smiles": "CCN1C/C(=C/c2ccc(N3CCOCC3)cc2)C(=O)/C(=C/c2ccc(N3CCOCC3)cc2)C1", "Potency": "100 µM (active)"}, {"smiles": "O=C(O)C(c1ccccc1)N1C(=O)/C(=C\\c2ccc(-c3ccccc3Cl)o2)SC1=S", "note": "(centres undefined)", "activation": "-123%"}, {"smiles": "Cc1ccc(CN(C(=O)COc2cccc(Cl)c2)c2ccccn2)o1", "activation": "0.854% [at 83.8 µM, percent relative to cAMP agonist control]"}, {"smiles": "CC(Sc1ccccc1)C(=O)NNC(=O)c1csc(N2CCOCC2)n1", "note": "(centres undefined)", "activation": "4.98% [at 17.1 µM, percent relative to cAMP agonist control]"}, {"smiles": "NC(=O)c1sc(=S)n2c1[nH]c(=O)c1sccc12", "activation": "-18.1%"}, {"smiles": "Cc1ccc(NC(=O)N2CCN(c3nnc(C)c4c(C)n(-c5ccc(Cl)cc5)nc34)CC2)c(C)c1", "activation": "-12.3% [at 83.8 µM, percent relative to cAMP agonist control]"}, {"smiles": "COc1cc(/C=C2\\SC(=S)N(NS(=O)(=O)c3ccc(C)cc3)C2=O)cc(OC)c1OC", "activation": "-40.3%"}, {"smiles": "CC1(C)Cc2ccccc2-c2nnc(-c3ccc4ccccc4n3)n21", "activation": "-7.42%"}, {"smiles": "COc1ccc(NC(=O)c2ccc(NC3=NC4CS(=O)(=O)CC4S3)cc2)cc1", "note": "(centres undefined)", "activation": "1.91% [at 17.1 µM, percent relative to cAMP agonist control]"}, {"smiles": "COc1cc2c(cc1OC)-c1cc(NC3CCCCC3)nc(=O)n1CC2", "activation": "-2.19% [at 17.1 µM, percent relative to cAMP agonist control]"}, {"smiles": "Cc1ccccc1OCc1nc2ccccc2n1Cc1ccccc1Cl", "activation": "4.45% [at 83.8 µM, percent relative to cAMP agonist control]"}, {"smiles": "CCOC(=O)C1CCN(C(=O)c2cccc(S(=O)(=O)N(CC)c3ccccc3)c2)CC1", "activation": "3.76%"}, {"smiles": "CN(C)c1ccc(/C=C/C(=O)c2ccc3c(c2)OCO3)cc1", "Potency": "112 µM (active)"}, {"smiles": "COc1ccccc1Sc1nc(-c2ccccc2)ncc1OC", "activation": "11.6% [at 17.1 µM, percent relative to cAMP agonist control]"}, {"smiles": "O=C(NCC1CCCO1)c1ccc(C(=O)NCC2CCCO2)cc1", "note": "(centres undefined)", "activation": "5.86% [at 17.1 µM, percent relative to cAMP agonist control]"}, {"smiles": "CCOC(=O)c1sc(N=NC2=C(O)CCCC2=O)c(C(=O)OCC)c1C", "activation": "-2.58% [at 17.1 µM, percent relative to cAMP agonist control]"}, {"smiles": "COC(=O)C1(Cc2ccccc2)NC(c2ccc(F)cc2)C2C(=O)N(C)C(=O)C21", "note": "(centres undefined)", "activation": "1.04% [at 17.1 µM, percent relative to cAMP agonist control]"}, {"smiles": "CCCC1CC(c2csc(N)n2)CCO1", "note": "(centres undefined)", "activation": "-2.77%"}, {"smiles": "CCOc1cccc(CC(=O)NCc2ccc3c(c2)CCN3C(C)=O)c1OCC", "activation": "0% [at 83.8 µM, percent relative to cAMP agonist control]"}, {"smiles": "O=C(COc1ccc(F)cc1)Nc1nccs1", "activation": "1.81%"}, {"smiles": "COC(=O)C1=CN(c2ccc(F)cc2)C(N)=C(C#N)C1c1cccc(OC)c1OC", "note": "(centres undefined)", "activation": "4.9% [at 17.1 µM, percent relative to cAMP agonist control]"}, {"smiles": "Cc1ccc(Cl)cc1NC(=O)c1ccccc1OCC(=O)Nc1ccc(Cl)cc1", "activation": "0.829% [at 17.1 µM, percent relative to cAMP agonist control]"}, {"smiles": "CC(C)(C)c1nc(-c2ccccc2)nc2c1OCCC2", "activation": "-5.96%"}, {"smiles": "COc1ccc(-c2oc3cccnc3c2C#CCO)cc1", "activation": "1.68%"}, {"smiles": "COC(=O)c1cc(OC)nc2ccc(Br)cc12", "activation": "0.332%"}, {"smiles": "CCOC(=O)c1cc2n(c1N)-c1ccccc1C2=O", "Potency": "100 µM (active)"}, {"smiles": "CCN(CC(=O)Nc1ccccc1C(F)(F)F)C(=O)CCOc1ccccc1C", "activation": "-3.64% [at 17.1 µM, percent relative to cAMP agonist control]"}, {"smiles": "COc1cccc(OCCOc2ccc(/C=C3\\C(=N)N4N=C(S(C)(=O)=O)SC4=NC3=O)cc2OC)c1", "activation": "-22.2%"}, {"smiles": "Cc1sc(N)c(C(=O)c2ccccc2Cl)c1C", "activation": "5.57%"}, {"smiles": "O=C(NS(=O)(=O)c1ccc2ccc(S(=O)(=O)NCCSc3ccccc3)cc2c1)c1cccc2ccccc12", "activation": "-6.74%"}, {"smiles": "COc1ccc(N2CCN(C(=O)c3cc(C)on3)CC2)cc1", "activation": "10.9%"}, {"smiles": "COc1ccc(N(C)S(=O)(=O)c2cccc3nsnc23)cc1", "activation": "2.11%"}]}]}
